# Bioassay records from PubChem.
# Only some compounds are listed: those with a hit (about 4.7% of all), similar ones and a draw of the others.
# DUSP3 inh: inhibitors of human VHR1 phosphatase (DUSP3); P51452; recombinant VHR phosphatase, pNPP absorbance; inhibition, % at 13.3 µM; 290,000 tested, 0.52% active; AID 1654; in the data active means inhibition above about 50%
# 3CLpro inhibitor: SARS-CoV 3CLpro protease inhibition. recombinant SARS-CoV 3CLpro, quenched FRET peptide cleavage. inhibition, % at 6 µM. 290,000 tested, 0.14% active. AID 1706; in the data active means inhibition above about 12%
# RecA splice inh: blocks M. tuberculosis RecA intein splicing; cell-free RecA intein splicing, fluorescence; inhibition, % (no concentration beside the values); 290,000 tested, 0.75% active; AID 2221; in the data active means inhibition above about 30%;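 further: 0% = vehicle wells and 100% = reference inhibitor control wells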
# GDH-TPI counter-1: inhibits GDH-TPI coupling enzymes, artifact for Mtb FBA screen | GDH-TPI coupled enzyme counterscreen, NADH absorbance | inhibition, % at 4.8 µM | 360,000 tested, 1.2% active; in the data active means inhibition above about 30%;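 further: 0% = DMSO wells and 100% = wells lacking the enzyme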
# FBA Mtb inh: Mtb fructose-bisphosphate aldolase inhibition; inhibition, % at 1 µM; 360,000 tested, 2.3% active; purified M. tuberculosis FBA, fluorescence read-out; P9WQA3;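 further: 0% = vehicle and 100% = reference inhibitor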
# Target sequence (P9WQA3 whole entry, looked up): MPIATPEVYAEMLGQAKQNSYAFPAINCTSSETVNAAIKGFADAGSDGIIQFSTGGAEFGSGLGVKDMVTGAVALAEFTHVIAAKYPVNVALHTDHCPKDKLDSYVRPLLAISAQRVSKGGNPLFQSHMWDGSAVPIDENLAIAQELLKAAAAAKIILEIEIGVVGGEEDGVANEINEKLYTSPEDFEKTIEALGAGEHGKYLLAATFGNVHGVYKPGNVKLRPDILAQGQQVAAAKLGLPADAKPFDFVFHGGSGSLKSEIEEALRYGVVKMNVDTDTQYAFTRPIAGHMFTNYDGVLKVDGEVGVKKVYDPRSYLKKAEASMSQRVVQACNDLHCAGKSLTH
# CCHFV vOTU inh: CCHFV vOTU protease inhibition; 370,000 tested, 0.55% active; inhibition, % at 11.5 µM; Pep-AMC fluorescence; AID 651958; in the data active means inhibition above about 30%; further: 0% = vehicle wells with enzyme and 100% = no enzyme wells
# Mtb FBA inh conf: confirmation of M. tuberculosis fructose-bisphosphate aldolase inhibitors. inhibition, % at 1 µM. 5,600 tested, 78% active. shares compounds with FBA Mtb inh. purified M. tuberculosis FBA, fluorescence read-out;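 further: 0% = vehicle wells and 100% = reference inhibitor wells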
# GDH-TPI counter-2: counter-screen for M. tuberculosis FBA inhibitors: GDH-TPI coupled enzyme inhibition. shares compounds with FBA Mtb inh. 5,600 tested, 81% active. AID 652141. inhibition, % at 1 µM. GDH-TPI coupled enzyme counterscreen, fluorescence; in the data active means inhibition above about 10%
# An asterisk follows results filed as active; · = no result given; + = active, no number. Unless noted, no stated cut-off is given here; in the data, active means inhibition above about 27%; inactive means the rest.
SMILES,DUSP3 inh,3CLpro inhibitor,RecA splice inh,GDH-TPI counter-1,FBA Mtb inh,CCHFV vOTU inh,Mtb FBA inh conf,GDH-TPI counter-2
CCCN(C(=O)c1c(CC)noc1C)c1c(N)n(Cc2ccccc2)c(=O)[nH]c1=O,·,·,0,-5,-1,-8,·,·
Cc1ccc(-c2cnc(C(O)c3cccc(Cl)c3)[nH]2)cc1 (configuration not stated),·,·,·,10,-2,·,·,·
COc1ccc2cc3cc(C(=O)NCCc4ccc(OC)c(OC)c4)oc3nc2c1,11,4,1,45*,31*,-20,54*,46*
O=C(O)/C=C/c1cn(-c2ccccc2)nc1-c1cc2ccccc2o1,-5,8,-4,9,91*,-20,+,157*
Cc1c(C(=O)O)c(=O)n(-c2ccccc2)n1-c1ccccc1,29,4,1,3,2,-8,·,·
COc1ccc(Oc2ccccc2C=O)cc1,16,7,-4,9,-2,3,·,·
COc1ccc2nc(/C=N/NC(=O)[C@H](CCSC)NC(=O)OC(C)(C)C)ccc2c1,8,4,-2,32*,60*,-79,53*,56*
Cc1ccc(N2CCN(S(=O)(=O)c3ccc(Cl)s3)CC2C)cc1 (configuration not stated),0,1,7,8,-2,-1,·,·
Cc1nc2ccccn2c1C(=O)NCc1ccc2c(c1)OCO2,-4,3,-1,10,2,-4,·,·
COc1ccccc1N1CCN(C(=O)c2coc(=O)c(Br)c2)CC1,12,-4,-1,15,84*,-30,+,+
O=C(N/N=C/c1ccc(N2CCOCC2)cc1)c1ccncc1,·,·,·,26,-1,17,·,·
COCCCNc1nc2c(c(=O)n(Cc3ccc(F)cc3)c(=O)n2C)n1C,·,-7,1,2,-2,-5,·,·
CC1=NN(c2cccc(F)c2)C(=O)/C1=C/c1ccc(N(C)C)cc1,-10,-1,1,17,1,0,·,·
COc1ccc(NC(=O)c2ccc3ccccc3c2OC)cc1,·,·,5,-1,-3,9,·,·
COc1ccc(-c2cc(C(=O)OCC(=O)c3ccc(C)c([N+](=O)[O-])c3)c3ccccc3n2)cc1,8,-3,-4,8,6,1,·,·
Nc1c(C(=O)C2CC2)sc2nc(-c3cccs3)cc(C(F)(F)F)c12,17,-2,0,2,57*,-74,44*,30*
Cc1ccc2nc(C3CCCCC3)c(Cc3ccccc3)n2c1,·,·,·,·,28*,10,3,-3
COc1cccc2c(=O)cn[nH]c12,-5,2,-6,19,76*,-113,6,-4
CCOC(=O)c1c(NC(=O)C2C3C=CC(C3)C2C(=O)O)sc2c1CCC(CC)C2 (configuration not stated),2,0,3,14,34*,13,-1,2
O=C(OCCCN1CCC2(CCCCC2)C1=O)c1ccccc1,·,·,·,·,·,-1,·,·
COc1cc2[nH]c(-c3cccc(F)c3)cc(=O)c2cc1OC,4,-1,1,-4,28*,-18,82*,64*
CCOC(=O)c1ccc(N2CCOCC2)c(NC(=O)c2ccc3c(c2)OCO3)c1,4,5,0,-1,0,-4,·,·
COC(=O)c1ccc(-c2nc(O)c(C)s2)cc1,20,2,2,3,-1,5,·,·
CCN1C(=O)[C@H]2[C@@H](c3ccc(-c4cc(C(C)=O)cs4)cc3)N3CCCC[C@@]3(C(=O)OC)[C@H]2C1=O,·,·,·,10,4,12,·,·
CC(=O)n1c(-c2ccccc2)c(-c2ccccc2)n(C)c1=O,·,·,2,-4,50*,-9,78*,50*
CCOC(=O)c1c(NC(=O)Cn2nnc(-c3ccccc3Cl)n2)sc(C)c1C,7,2,0,10,110*,8,0,-5
C=CCN1C(=O)[C@@H](CC(=O)NCc2ccccc2)[C@]2(C(=O)OC)CCCCC=C12,·,·,·,·,·,4,·,·
